# Experimental data published in PubChem BioAssay (EPA / NIEHS).
# Values joined by “and” are separate entries in the source; they are usually repeats but may differ in a detail not shown here. Identical values can stand only once. Where a structure was tested more than once in an assay, its records may differ in their call. Active and inactive are the calls of the source. Rule for the calls: active = hit-call score of the fitted dose curve at least 0.9, where 1 is the maximum; inactive = score below 0.9.
# Assay: CCTE_Shafer_MEA_dev_burst_rate: CCTE's Neural Network Formation Assay for Burst Rate, Shafer Lab (AID 2284042)
# Description: CCTE_Shafer_MEA_dev assay is conducted using Axion Biosystems 48 well microelectrode array (MEA) plates and Maestro recording system. Each well of the MEA plate contains a grid of 16 microelectrodes embedded in the culture surface. Electrically active cells, such as neurons, can be cultured over the electrodes, and electrical activity in these cells can be recorded extracellularly. The spontaneous firing of neurons is captured from each electrode on a microsecond timescale providing both temporally and spatially precise data. […] The CCTE_Shafer_MEA_dev assay uses primary cultures of rat cortical neurons. Recordings are made on days post-plating 5, 7, 9 and 12. As these cultures mature over time, neural networks develop functional activity and form cohesive networks in which electrical activity can be highly coordinated. CCTE_Shafer_MEA_dev_burst_rate is 1 of 19 assay components of the CCTE_Shafer_MEA_dev assay. It measures the frequency of single-electrode bursts (temporally-clustered groups of action potential firing) as the total number of bursts divided by the length of the recording in a microelectrode array (MEA) using Axion Biosystems Maestro 768 channel amplifier with the AxIS adaptive spike detector. The mean bursting rate is averaged across the active electrodes to report a well-mean value. To collapse across multiple recordings made on days post-plating 5, 7, 9 and 12, the trapezoidal area-under-the-curve of the component is calculated.Data from the assay component CCTE_Shafer_MEA_dev_burst_rate was analyzed into 1 assay endpoint. This assay endpoint, CCTE_Shafer_MEA_dev_burst_rate, was analyzed in the negative analysis fitting direction relative to DMSO as the negative control and baseline of activity. Using a type of functional reporter, gain or loss-of-signal activity can be used to understand electrical activity.
# On the day prior to culture, each well was coated thoroughly with 150 uL of 0.05% polyethyleneimine (PEI, Sigma Cat P3143) in 50 mM HEPES (Sigma Cat H7523) at a pH of 8. The plate was incubated at 37C for one hour. PEI was rinsed out with 500 uL of sterile water three times. Plates were stored at 4C until the day of culture. This culture was plated at a seeding density of 1.5 x 10^5 cells/well on a 48-well MEA plate, prepared as described above. Cells were administered via a 25 uL media/laminin ([…]; Sigma Cat L2020-1MG) drop directly onto the microelectrode array, as adding the cells with the laminin results in better attachment than pre-coating with laminin. After 2 hours, an additional 475 uL of cortical media was added and the cells returned to the incubator. Exposure starts at day 0 of plating and is continued over twelve days of network development until the experiment is terminated. Cells are fed with fresh medium on DIV 5 and 9, following the recordings on those days. The entire volume of media in the well is exchanged and any vehicle or compound treatment is renewed. Complete details are found in OP-NHEERL/ISTD/SBB/TJS/2015-03-r0 (available on request, email shafer.tim@epa.gov). Measurement of the electrical activity is non-invasive, and recordings can be made from the same plate over multiple different days of the culture. In cortical neurons, this allows for the measurement of extracellular action potentials over the period during which networks form in the MEA plate.
SMILES,outcome,AC50
O=C(O)C(F)(F)C(F)(F)C(F)(F)C(F)(F)C(F)(F)C(F)(F)C(F)(F)C(F)(F)F,inactive,–
CO/C=C(/C(=O)OC)c1ccccc1COc1cccc(C(F)(F)F)n1,–,280 nM (active) and 327 nM (active)
c1cc2ccc3cccc4ccc(c1)c2c34,inactive,–
ClC1=C(Cl)[C@]2(Cl)[C@@H]3[C@H]4C[C@H]([C@@H]5O[C@H]45)[C@@H]3[C@@]1(Cl)C2(Cl)Cl,inactive,–
ClC(Cl)=C(c1ccc(Cl)cc1)c1ccc(Cl)cc1,–,4.06 µM (active)
ClC1=C(Cl)[C@]2(Cl)[C@@H]3[C@@H](Cl)[C@H]4O[C@H]4[C@@H]3C1(Cl)C2(Cl)Cl,inactive,–
CCOP(=S)(OCC)SCSC(C)(C)C,inactive,23.2 µM (active)
Oc1ccc(C(c2ccc(O)cc2)(C(F)(F)F)C(F)(F)F)cc1,inactive,–
NS(=O)(=O)C(F)(F)C(F)(F)C(F)(F)C(F)(F)C(F)(F)C(F)(F)C(F)(F)C(F)(F)F,inactive,–
ClC1=C(Cl)[C@]2(Cl)[C@@H]3[C@@H]4C[C@@H]([C@H]5O[C@@H]45)[C@@H]3[C@@]1(Cl)C2(Cl)Cl,–,5.67 µM (active)
COc1ccc(O)c(C(C)(C)C)c1,inactive,–
Clc1ccc(C(c2ccccc2Cl)C(Cl)(Cl)Cl)cc1 (stereo not drawn),–,1.98 µM (active)
O=C(O)C(F)(F)C(F)(F)C(F)(F)C(F)(F)C(F)(F)F,inactive,–
O=S(=O)(O)C(F)(F)C(F)(F)C(F)(F)C(F)(F)F,inactive,–
C=CC(N)=O,inactive,–
O=S(=O)(O)C(F)(F)C(F)(F)C(F)(F)C(F)(F)C(F)(F)C(F)(F)F,inactive,–
CCC(C)(c1ccc(O)cc1)c1ccc(O)cc1,inactive,–
